Here are results for 46 molecules from PubChem BioAssay (EPA / NIEHS).

The AC50 is the midpoint of the concentration-response curve, whichever way the signal moves.

Inconclusive results are not listed. The source holds several records for some structures; these can differ, active in one and inactive in another. Calls of active or inactive are those of the source. How the source made its calls: active means hit-call score of the fitted dose curve at least 0.9, where 1 is the maximum; inconclusive means response in the unintended direction; inactive means score below 0.9.

In assay [1] the target is Retinoic acid receptor alpha (Homo sapiens) (UniProt P10276). Briefly: NVS_NR_hRARa_Agonist: NovaScreen (NVS) Nuclear Receptor Binding Assay for human Retinoic Acid Alpha Receptor Agonism (RAR) (AID 2283361). A digest of the protocol: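 Cell-free TR-FRET binding readout with extracted receptor protein, read 2 hours after dosing; gain-of-signal fitted relative to DMSO. Screened in duplicate at 25 uM, actives then run in concentration-response.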

For assay [2], the target named is Nuclear receptor subfamily 1 group I member 2 (Homo sapiens) (UniProt O75469). Briefly: NVS_NR_hPXR: NovaScreen (NVS) Nuclear Receptor Binding Assay for human Pregnane X Receptor (PXR) (AID 2283365).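 Further: a drop in FRET signal versus DMSO baseline means the compound binds.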 A digest of the protocol: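 Read-out: TR-FRET, human PXR, 2 h post-dosing, cell-free. Loss of signal vs DMSO taken as binding activity; 25 uM primary, concentration series secondary.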

Assay [3] deals with Estrogen receptor beta (Homo sapiens) (UniProt Q92731). The assay can be described thus: OT_ER_ERbERb_1440: Odyssey Thera (OT) 24-hour HEK293T Protein-Complementation Assay for Estrogen Receptor-beta/-beta Homodimer (AID 2283380).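 Further: scored as signal increase over DMSO baseline for both agonists and antagonists.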 Summed up:
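HEK293T cells stably expressing ER beta LBD (aa 310-547) homodimer fragment-complementation reporter, dosed 24 h. Cells formaldehyde-fixed, Draq5-stained; gain in nuclear (agonist) or nuclear plus cytoplasmic (antagonist) fluorescence versus DMSO read by laser scanning cytometry.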

In assay [4] the target is human Peroxisome Proliferator-activated Receptor alpha (PPARa), PPARA (gene 5465) (UniProt Q07869). The assay can be described thus: NVS_NR_hPPARa: NovaScreen (NVS) Nuclear Receptor Binding Assay for human Peroxisome Proliferator-activated Receptor alpha (PPARa) (AID 2283359).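 Further: activity means loss of TR-FRET signal versus DMSO baseline.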 A digest of the protocol:
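Cell-free TR-FRET binding assay with extracted PPARα protein, read 1 h after dosing. Primary screen in duplicate at 25 uM, with actives retested in concentration series. Loss of signal versus DMSO.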

Assay [5] deals with Retinoic acid receptor alpha (Homo sapiens) (UniProt P10276). Briefly: NVS_NR_hRAR_Antagonist: NovaScreen (NVS) Nuclear Receptor Binding Assay for human Retinoic Acid Alpha Receptor Antagonism (RAR) (AID 2283358). Summed up: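 Cell-free TR-FRET binding assay with extracted human RARalpha in antagonist mode, read 2 h after dosing. Loss of signal was fitted relative to DMSO; the primary screen used 25 uM in duplicate, with concentration series on follow-up.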

For assay [6], the target named is Norway rat Vesicular Monoamine Transporter (VMAT2), neurotransmitter transporter, Slc18a2 (gene 25549) (UniProt Q01827). The assay can be described thus: NVS_TR_rVMAT2: NovaScreen (NVS) Transporter Assay for Norway rat Vesicular Monoamine Transporter (VMAT2), neurotransmitter transporter (AID 2283376).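 Further: actives lower the bound radioligand signal below the DMSO level.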 Summed up: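 Radioligand displacement binding on rat forebrain tissue preparation, filter-based scintillation read-out 1 hour after dosing. Primary screen in duplicate at 25 uM, then concentration series for actives; loss of signal versus DMSO.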

Assay [7] deals with human Norepinephrine Transporter (NET), SLC6A2 (gene 6530) (UniProt P23975). The assay can be described thus: NVS_TR_hNET: NovaScreen (NVS) Transporter Assay for human Norepinephrine Transporter (NET) (AID 2283377).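 On AC50: displacement of radioligand from human NET seen as loss of scintillation signal.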 A digest of the protocol: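 Cell-free radioligand binding using CHO-derived membrane protein expressing human NET, read by filter scintillation counting 1 h after dosing; loss of signal vs DMSO. Initial duplicate screen at 25 uM, actives retested in concentration series.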

Assay [8] deals with Agonist Androgen Response Element (ARE), AR (gene 367) (UniProt P10275). The assay can be described thus: OT_AR_ARELUC_AG_1440: Odyssey Thera (OT) 24-hour CHO-K1 Luciferase Assay for Agonist Androgen Response Element (ARE) (AID 2283379). Summed up:
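CHO-K1 cells carrying an ARE-driven luciferase reporter were exposed to compounds for 24 h. Luminescence was then read after adding a D-luciferin/ATP mix, and activity was scored as a gain in signal over DMSO vehicle.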

The target in assay [9] is Glucocorticoid receptor (Homo sapiens) (UniProt P04150). Briefly: NVS_NR_hGR: NovaScreen (NVS) Nuclear Receptor Binding Assay for human Glucocorticoid Receptor (GR) (AID 2283363).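 On AC50: activity is loss of specific radioligand binding signal relative to DMSO.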 A digest of the protocol: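 Cell-free radioligand displacement assay on extracted human GR, read 16 h after dosing by filter-based scintillation counting. Screened in duplicate at 25 uM, then concentration series for actives; loss of signal versus DMSO baseline.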

Assay [10] concerns the target guinea pig Sigma Receptor, Non-selective Binding, SIGMAR1 (gene 100135589) (UniProt Q60492). The assay can be described thus: NVS_OR_gSIGMA_NonSelective: NovaScreen (NVS) Nuclear Receptor Binding Assay for guinea pig Sigma Receptor, Non-selective Binding (AID 2283367). Summed up: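 Radioligand displacement on guinea pig brain membranes, read by filter-based scintillation counting 1 h after dosing. Loss of signal versus DMSO; initial duplicate single-point screen at 25 uM, actives followed in concentration series.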

Assay [11] concerns guinea pig Dopamine Transporter (DAT), gene 100714898. Briefly: NVS_TR_gDAT: NovaScreen (NVS) Transporter Assay for guinea pig Dopamine Transporter (DAT) (AID 2283369).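 Further: active compounds lower bound radioligand signal relative to DMSO.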 Summed up:
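Primary pass: duplicate wells at 25 uM, threshold e.g. 30% inhibition. Follow-up: singleton concentration-response, highest 50 uM. Radioligand binding on guinea pig striatal membranes, 2 h, filtration scintillation detection.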

In assay [12] the test system is rat Norepinephrine Transporter (NET), gene 83511. The assay can be described thus: NVS_TR_rNET: NovaScreen (NVS) Transporter Assay for rat Norepinephrine Transporter (NET) (AID 2283373). A digest of the protocol: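 Rat forebrain membranes; radioligand binding measured by filter-based scintillation counting 1 hour after dosing. Loss of specific binding versus DMSO baseline scored; primary screen in duplicate at 25 uM, actives followed up in concentration series.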

For assay [13], the target named is human Dopamine Transporter (DAT), SLC6A3 (gene 6531) (UniProt Q01959). The assay can be described thus: NVS_TR_hDAT: NovaScreen (NVS) Transporter Assay for human Dopamine Transporter (DAT) (AID 2283374).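 Further: activity means loss of bound radioligand signal relative to DMSO.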 Summed up:
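Cell-free radioligand displacement binding at human DAT, 1 h after dosing, with filtration and scintillation counting. Primary screen in duplicate at 25 uM, actives then in concentration series. Loss of bound signal versus DMSO scored.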

Assay [14] addresses mouse Estrogen Receptor alpha (Era), Esr1 (gene 13982) (UniProt P19785). The assay can be described thus: NVS_NR_mERa: NovaScreen (NVS) Nuclear Receptor Binding Assay for mouse Estrogen Receptor alpha (Era) (AID 2283378).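 Further: hit means loss of bound radioligand signal relative to DMSO.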 Summed up: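 Measurements come from scintillation counting after filtration, taken 18 hours after chemicals were added to a cell-free mouse Era preparation with radioligand. Screening was duplicate at 25 uM, with concurrent positive and negative controls and confirmatory concentration series for actives.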

For assay [15], the target named is human Thyroid Receptor Alpha (TRa), THRA (gene 7067) (UniProt P10827). Briefly: NVS_NR_hTRa_Antagonist: NovaScreen (NVS) Nuclear Receptor Binding Assay for human Thyroid Receptor Alpha Antagonism (TRa) (AID 2283362).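 Further: activity is loss of signal relative to DMSO baseline.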 Summed up:
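In this biochemical format, receptor protein is dosed with chemical and read after 1 hour via AlphaLISA. Decreases from the DMSO baseline indicate antagonist activity; screening used 25 uM in duplicate before concentration-response confirmation.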

Assay [16] concerns the target rat Serotonin Transporter (SERT), Slc6a4 (gene 25553) (UniProt P31652). Briefly: NVS_TR_rSERT: NovaScreen (NVS) Transporter Assay for rat Serotonin Transporter (SERT) (AID 2283375). A digest of the protocol: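 Using rat forebrain membrane SERT, test chemicals compete with a radioligand for 1 hour, and bound counts are taken by filter-based scintillation. Screening starts at 25 uM in duplicate, followed by concentration series for actives.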

Sequence of human Peroxisome Proliferator-activated Receptor alpha (PPARa), PPARA (gene 5465) (Q07869 whole entry, looked up): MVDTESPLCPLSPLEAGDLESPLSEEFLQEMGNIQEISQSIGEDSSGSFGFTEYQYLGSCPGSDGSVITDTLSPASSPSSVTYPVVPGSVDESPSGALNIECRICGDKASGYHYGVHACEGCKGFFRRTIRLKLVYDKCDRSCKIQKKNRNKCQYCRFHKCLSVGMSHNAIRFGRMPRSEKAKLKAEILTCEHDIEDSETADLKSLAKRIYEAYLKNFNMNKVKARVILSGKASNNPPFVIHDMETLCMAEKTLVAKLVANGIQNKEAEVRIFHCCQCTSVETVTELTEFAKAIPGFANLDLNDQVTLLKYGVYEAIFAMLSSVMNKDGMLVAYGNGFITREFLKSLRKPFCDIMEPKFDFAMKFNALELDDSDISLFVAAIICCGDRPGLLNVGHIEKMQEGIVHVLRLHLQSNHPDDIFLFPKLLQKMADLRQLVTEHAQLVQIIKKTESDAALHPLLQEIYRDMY
Sequence of Agonist Androgen Response Element (ARE), AR (gene 367) (P10275 whole entry, looked up): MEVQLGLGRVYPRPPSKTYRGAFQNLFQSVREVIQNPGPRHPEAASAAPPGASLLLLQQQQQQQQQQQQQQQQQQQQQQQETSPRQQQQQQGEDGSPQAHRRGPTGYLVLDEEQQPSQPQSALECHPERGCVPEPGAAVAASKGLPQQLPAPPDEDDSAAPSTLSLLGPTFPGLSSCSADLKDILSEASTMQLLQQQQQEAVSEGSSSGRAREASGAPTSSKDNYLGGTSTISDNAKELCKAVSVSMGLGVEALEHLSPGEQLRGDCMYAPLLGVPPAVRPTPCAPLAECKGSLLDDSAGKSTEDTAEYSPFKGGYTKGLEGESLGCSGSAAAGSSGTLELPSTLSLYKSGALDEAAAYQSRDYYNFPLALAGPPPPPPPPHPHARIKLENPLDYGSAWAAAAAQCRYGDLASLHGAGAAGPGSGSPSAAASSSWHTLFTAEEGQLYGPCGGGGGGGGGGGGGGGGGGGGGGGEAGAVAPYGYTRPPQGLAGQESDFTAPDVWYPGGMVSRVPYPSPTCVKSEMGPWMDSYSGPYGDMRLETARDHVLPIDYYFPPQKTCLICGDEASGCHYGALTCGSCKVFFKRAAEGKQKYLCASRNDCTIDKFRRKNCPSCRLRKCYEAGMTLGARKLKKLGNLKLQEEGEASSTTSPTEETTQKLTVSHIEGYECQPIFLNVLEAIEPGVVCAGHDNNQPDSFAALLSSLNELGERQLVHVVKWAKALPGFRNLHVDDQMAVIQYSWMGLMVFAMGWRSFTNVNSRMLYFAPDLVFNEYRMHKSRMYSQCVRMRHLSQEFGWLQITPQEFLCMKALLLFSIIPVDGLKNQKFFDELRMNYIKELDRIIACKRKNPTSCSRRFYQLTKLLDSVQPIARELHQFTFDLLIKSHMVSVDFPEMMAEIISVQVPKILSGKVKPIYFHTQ
Sequence of human Dopamine Transporter (DAT), SLC6A3 (gene 6531) (Q01959 whole entry, looked up): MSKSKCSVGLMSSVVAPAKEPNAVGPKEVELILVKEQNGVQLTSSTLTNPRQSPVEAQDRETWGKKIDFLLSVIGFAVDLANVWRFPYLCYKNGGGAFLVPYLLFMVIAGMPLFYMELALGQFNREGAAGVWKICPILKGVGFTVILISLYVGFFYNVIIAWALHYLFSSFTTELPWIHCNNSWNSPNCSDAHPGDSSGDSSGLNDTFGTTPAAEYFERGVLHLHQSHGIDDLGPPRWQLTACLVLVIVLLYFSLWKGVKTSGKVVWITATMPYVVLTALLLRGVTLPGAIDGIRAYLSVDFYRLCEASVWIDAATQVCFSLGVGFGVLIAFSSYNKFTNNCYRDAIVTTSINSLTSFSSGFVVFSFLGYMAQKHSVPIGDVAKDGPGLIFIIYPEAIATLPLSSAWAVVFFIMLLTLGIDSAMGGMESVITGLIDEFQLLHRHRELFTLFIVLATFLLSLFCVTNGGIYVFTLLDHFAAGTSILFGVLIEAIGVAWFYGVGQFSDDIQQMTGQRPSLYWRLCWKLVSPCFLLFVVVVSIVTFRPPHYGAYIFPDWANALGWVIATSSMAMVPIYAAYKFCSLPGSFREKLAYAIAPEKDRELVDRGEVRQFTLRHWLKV
Sequence of Nuclear receptor subfamily 1 group I member 2 (Homo sapiens) (O75469 whole entry, looked up): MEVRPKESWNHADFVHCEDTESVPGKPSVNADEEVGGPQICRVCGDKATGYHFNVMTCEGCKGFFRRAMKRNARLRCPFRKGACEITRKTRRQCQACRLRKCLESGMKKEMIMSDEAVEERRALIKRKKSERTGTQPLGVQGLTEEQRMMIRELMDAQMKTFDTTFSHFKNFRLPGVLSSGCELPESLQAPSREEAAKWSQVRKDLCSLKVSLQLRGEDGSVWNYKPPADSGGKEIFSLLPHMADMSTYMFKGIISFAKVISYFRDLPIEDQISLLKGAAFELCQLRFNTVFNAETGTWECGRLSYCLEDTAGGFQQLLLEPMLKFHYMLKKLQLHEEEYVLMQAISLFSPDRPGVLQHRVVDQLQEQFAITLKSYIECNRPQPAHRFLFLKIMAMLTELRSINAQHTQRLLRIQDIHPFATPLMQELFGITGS
Sequence of Estrogen receptor beta (Homo sapiens) (Q92731 whole entry, looked up, the tested form may be a part): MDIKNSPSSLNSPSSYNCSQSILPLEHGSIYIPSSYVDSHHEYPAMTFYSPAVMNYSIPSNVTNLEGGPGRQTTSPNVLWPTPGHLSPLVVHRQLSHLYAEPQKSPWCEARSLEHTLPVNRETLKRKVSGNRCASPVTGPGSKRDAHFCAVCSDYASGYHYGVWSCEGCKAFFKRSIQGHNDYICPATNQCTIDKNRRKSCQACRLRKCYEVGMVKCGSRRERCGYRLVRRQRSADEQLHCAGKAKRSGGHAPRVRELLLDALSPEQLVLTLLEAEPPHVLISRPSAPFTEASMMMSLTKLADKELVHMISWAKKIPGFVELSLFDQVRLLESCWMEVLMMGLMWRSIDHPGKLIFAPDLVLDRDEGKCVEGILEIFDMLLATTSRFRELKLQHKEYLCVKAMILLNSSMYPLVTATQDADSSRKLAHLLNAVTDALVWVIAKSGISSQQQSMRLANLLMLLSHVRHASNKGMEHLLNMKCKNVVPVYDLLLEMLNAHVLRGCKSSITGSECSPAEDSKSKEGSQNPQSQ
Sequence of mouse Estrogen Receptor alpha (Era), Esr1 (gene 13982) (P19785 whole entry, looked up): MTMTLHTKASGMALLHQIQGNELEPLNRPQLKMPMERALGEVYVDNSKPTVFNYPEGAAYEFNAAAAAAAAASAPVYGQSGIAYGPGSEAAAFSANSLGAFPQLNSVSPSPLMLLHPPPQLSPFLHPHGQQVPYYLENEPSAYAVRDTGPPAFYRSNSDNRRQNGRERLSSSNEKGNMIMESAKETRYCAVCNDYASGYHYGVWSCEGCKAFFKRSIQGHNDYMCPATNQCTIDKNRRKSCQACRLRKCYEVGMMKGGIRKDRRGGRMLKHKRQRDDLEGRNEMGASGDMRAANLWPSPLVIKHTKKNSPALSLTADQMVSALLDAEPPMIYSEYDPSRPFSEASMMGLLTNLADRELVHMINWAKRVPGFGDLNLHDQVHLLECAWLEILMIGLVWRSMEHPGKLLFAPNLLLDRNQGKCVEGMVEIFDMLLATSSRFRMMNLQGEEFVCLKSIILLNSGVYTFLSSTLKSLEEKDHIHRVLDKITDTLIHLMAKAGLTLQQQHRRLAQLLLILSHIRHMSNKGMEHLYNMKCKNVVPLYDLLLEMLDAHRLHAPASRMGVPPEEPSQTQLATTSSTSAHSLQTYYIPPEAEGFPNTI
Sequence of Norway rat Vesicular Monoamine Transporter (VMAT2), neurotransmitter transporter, Slc18a2 (gene 25549) (Q01827 whole entry, looked up): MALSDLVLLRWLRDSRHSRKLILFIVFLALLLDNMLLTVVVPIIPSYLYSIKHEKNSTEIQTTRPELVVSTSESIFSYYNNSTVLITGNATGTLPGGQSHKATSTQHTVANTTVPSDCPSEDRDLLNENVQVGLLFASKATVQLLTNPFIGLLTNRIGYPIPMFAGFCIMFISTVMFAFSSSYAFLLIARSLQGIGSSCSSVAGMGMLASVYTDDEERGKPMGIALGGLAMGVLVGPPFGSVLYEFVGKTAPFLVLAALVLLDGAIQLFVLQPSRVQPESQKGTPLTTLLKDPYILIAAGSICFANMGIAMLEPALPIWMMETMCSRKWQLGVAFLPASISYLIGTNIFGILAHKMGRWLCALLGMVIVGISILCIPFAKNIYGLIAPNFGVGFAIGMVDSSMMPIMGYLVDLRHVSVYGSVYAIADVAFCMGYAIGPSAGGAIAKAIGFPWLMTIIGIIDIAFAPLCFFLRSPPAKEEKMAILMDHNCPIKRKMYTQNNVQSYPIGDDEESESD
Sequence of human Norepinephrine Transporter (NET), SLC6A2 (gene 6530) (P23975 whole entry, looked up): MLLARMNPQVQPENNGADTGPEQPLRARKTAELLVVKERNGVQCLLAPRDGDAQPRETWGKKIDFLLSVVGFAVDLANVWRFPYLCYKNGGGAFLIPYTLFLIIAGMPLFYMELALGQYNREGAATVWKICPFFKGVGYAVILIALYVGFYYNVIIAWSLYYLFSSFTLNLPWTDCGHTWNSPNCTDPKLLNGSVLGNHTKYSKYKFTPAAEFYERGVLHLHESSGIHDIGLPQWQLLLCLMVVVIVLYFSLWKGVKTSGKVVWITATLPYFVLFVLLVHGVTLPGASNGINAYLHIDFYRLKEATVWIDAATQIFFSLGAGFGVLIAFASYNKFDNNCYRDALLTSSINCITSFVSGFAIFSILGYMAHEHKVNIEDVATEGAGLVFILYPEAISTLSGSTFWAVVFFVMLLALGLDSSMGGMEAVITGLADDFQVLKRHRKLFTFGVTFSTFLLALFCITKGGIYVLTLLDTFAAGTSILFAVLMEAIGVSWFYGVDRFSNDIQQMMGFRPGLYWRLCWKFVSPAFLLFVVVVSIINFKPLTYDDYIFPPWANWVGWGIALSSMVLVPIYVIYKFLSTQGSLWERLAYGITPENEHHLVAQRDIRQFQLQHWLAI
Sequence of guinea pig Sigma Receptor, Non-selective Binding, SIGMAR1 (gene 100135589) (Q60492 whole entry, looked up): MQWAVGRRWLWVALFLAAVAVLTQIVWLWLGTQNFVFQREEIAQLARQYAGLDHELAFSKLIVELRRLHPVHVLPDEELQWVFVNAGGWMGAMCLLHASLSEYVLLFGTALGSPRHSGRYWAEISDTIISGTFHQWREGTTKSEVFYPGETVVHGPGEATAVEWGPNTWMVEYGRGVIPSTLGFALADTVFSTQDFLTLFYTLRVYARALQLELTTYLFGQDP

Regarding `CCCCOCCOP(=O)(OCCOCCCC)OCCOCCCC`, the molecule was called inactive in assay [1] and in assay [3]. Besides, in [2], the half-maximal activity concentration (AC50) was 5.67 µM (active).
Take `O=C(CBr)OCc1ccccc1`: the outcome in assay [4] and in [3] was inactive.
`CC1(C)CN=C(NN=C(/C=C/c2ccc(C(F)(F)F)cc2)/C=C/c2ccc(C(F)(F)F)cc2)NC1`: the AC50 in assay [5] was 25 µM (active); in assay [2], 7.48 µM (active); in assay [6], 0.109 µM (active); in assay [7] it was 1.6 µM (active). For the same molecule, the molecule was classed as inactive in assay [4], in [8] and in assay [3].
As to `c1ccc2c(c1)sc1ccccc12`, in assay [9], the concentration at half-maximal activity (AC50) was 0.179 µM (active) and the molecule was classed as inactive.
For `O=C(O)C(Cl)Cl`, the molecule was called inactive in assay [4], in assay [10] and in assay [6].
Turning to `CCC(C)(C)c1ccc(O)cc1`, the result in assay [9] and in [12] was inactive. For the same molecule, the AC50 is 17.3 µM (active) in assay [11]; 10 µM (active) in [13]; 16.1 µM (active) in [7]; 25 µM (active) in assay [14]; 4.88 µM (active) in assay [3].
Consider `CCOP(=S)(NC(C)C)Oc1ccccc1C(=O)OC(C)C` (centres undefined), for which, in [9], the molecule was called inactive.
As for `CCCCN(CC)C(=O)SCCC`, the call in [2], in assay [14], in assay [8] and in assay [3] was inactive.
In the case of `CO/N=C(/C(=O)OC)c1ccccc1COc1ccccc1C`, the outcome in assay [15], in [2], in assay [14] and in [8] was inactive.
On to `CCC1(c2ccccc2)C(=O)N=C(O)NC1=O` (centres undefined), for which the molecule was called inactive in [7] and in [3].
Consider `CCNc1nc(Cl)nc(NC(C)(C)C)n1`, for which the call in assay [14], in assay [8] and in [3] was inactive.
Consider `CCOc1ccc(C(C)(C)COCc2cccc(Oc3ccccc3)c2)cc1`, for which the result in [3] was inactive.
On the same count and under the same terms, then `COCCOCCO`, with “inactive”.
For the molecule `N#C/C=C/c1ccccc1`, the outcome in assay [6] was inactive.
Regarding `Cc1ccc2c(c1N)C(=O)c1ccccc1C2=O`, in [7], the half-maximal activity concentration (AC50) is 12.2 µM (active).
Regarding `O=c1ssc(Cl)c1Cl`, the half-maximal activity concentration (AC50) in assay [13] is 14.5 µM (active); in assay [7], 18.3 µM (active).
In the case of `Cc1ccc(O)cc1C`, in [3], the outcome was inactive.
Consider `CCCCc1ccccc1`, for which the molecule was classed as inactive in assay [3].
Regarding `CCCCC(CC)COP(=O)(Oc1ccccc1)Oc1ccccc1` (centres undefined), the molecule was called inactive in assay [8] and in assay [3].
`FC(F)(F)c1ccc(Cl)cc1`: in assay [3], the outcome was inactive.
Turning to `Cc1cc(C)c(C(=O)P(=O)(c2ccccc2)c2ccccc2)c(C)c1`, the AC50 in [13] was 13.6 µM (active). For the same molecule, in assay [7], the result was inactive.
On to `Nc1ccc([N+](=O)[O-])cc1Cl`, for which the concentration at half-maximal activity (AC50) in assay [16] is 0.0449 µM (active).
Consider `Oc1ccc(I)cc1`, for which the AC50 in [16] was 2.5 µM (active); in [7] it was 19.8 µM (active). Further, in [6], the molecule was called inactive.
Take `O=[N+]([O-])c1ccc(Cl)c(Cl)c1`: the molecule was called inactive in assay [13] and in assay [7].
Regarding `O=P1(N(CCCl)CCCl)NCCCO1` (centres undefined), the molecule was classed as inactive in [14] and in assay [3].
`O=S(=O)(c1ccc(O)cc1)c1ccc(O)cc1`: the result in assay [14] was inactive. In addition, the AC50 in assay [3] was 39.5 µM (active).
For `ClC(Cl)(Cl)c1ccccc1`, the molecule was classed as inactive in assay [14] and in [3].
Regarding `O=C(O)C1C(C(=O)O)C2(Cl)C(Cl)=C(Cl)C1(Cl)C2(Cl)Cl` (centres undefined), in assay [3], the molecule was called inactive.
The same measure, in the same setting: for `O=S1(=O)OCC2C(CO1)C1(Cl)C(Cl)=C(Cl)C2(Cl)C1(Cl)Cl` (centres undefined) the value was “inactive”.
For `CC(Cl)(Cl)C(=O)O`, the outcome in assay [14] and in assay [3] was inactive.
With `CC(C)(C)OOC(C)(C)C`, the molecule was called inactive in [3].
Consider `CC(Cc1ccc(OCC(=O)O)cc1)NCC(O)c1csc(C(F)(F)F)n1` (centres undefined), for which the result in assay [6] and in assay [3] was inactive.
With `Cn1[nH]nnc1=S`, in assay [6], the result was inactive.
On to `Cc1ccc([N+](=O)[O-])cc1C`, for which, in assay [3], the molecule was called inactive.
Take `O=[N+]([O-])c1ccccc1`: the outcome in assay [14] and in [3] was inactive.
Regarding `CCOC(=O)c1ccccc1N`, the outcome in [3] was inactive.
Take `N#Cc1c(-c2ccc(Cl)cc2)[nH]c(C(F)(F)F)c1Br`: the AC50 in [7] is 16.4 µM (active).
For the molecule `[N-]=[N+]=[N-]`, in assay [8], the call was inactive.
For `CCOS(=O)(=O)OCC`, the result in [3] was inactive.
Consider `c1ccc(OP(Oc2ccccc2)Oc2ccccc2)cc1`, for which the call in assay [13], in assay [14] and in assay [3] was inactive.
Take `c1nc[nH]n1`: the molecule was classed as inactive in assay [14] and in [3].
For `c1cc2c3c(cccc3c1)CC2`, the outcome in [8] and in assay [3] was inactive.
`Oc1ccccc1Br`: the call in assay [7] was inactive.
As to `O=C(O)CF`, the molecule was classed as inactive in assay [3].
On to `Clc1ccc(Oc2ccccc2)cc1`, for which the molecule was classed as inactive in assay [13].
With `COC(N)=O`, the molecule was called inactive in assay [3].
